Reference: PubChem BioAssay AID488969 (Vanderbilt High Throughput Screening Facility, 2010)
In all, about 110,000 compounds were measured (“z-score”: median about -0.1, highest 2% from about 2 on). What follows is part of a selection rich in the highest values, with near analogues and random picks from the rest. Calls of active or inactive are those of the source.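 The calls were made as follows: active = z-score in the third read window above 3 or below -3; inactive = the rest.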

Each compound was assayed against Metabotropic glutamate receptor 8 (Rattus norvegicus) (UniProt P70579) (assay: rat mGluR8 modulators via GIRK flux, primary screen, cell-based, thallium flux, HTS (AID 488969)). Settings: HEK293 rat mGluR8, GIRK (G protein-gated inwardly rectifying potassium channel) thallium flux, FluoZin2; at 10 µM; stronger effect = higher value; submaximal glutamate (EC20) added with thallium.
Chain of Metabotropic glutamate receptor 8 (Rattus norvegicus) (P70579 whole entry, looked up): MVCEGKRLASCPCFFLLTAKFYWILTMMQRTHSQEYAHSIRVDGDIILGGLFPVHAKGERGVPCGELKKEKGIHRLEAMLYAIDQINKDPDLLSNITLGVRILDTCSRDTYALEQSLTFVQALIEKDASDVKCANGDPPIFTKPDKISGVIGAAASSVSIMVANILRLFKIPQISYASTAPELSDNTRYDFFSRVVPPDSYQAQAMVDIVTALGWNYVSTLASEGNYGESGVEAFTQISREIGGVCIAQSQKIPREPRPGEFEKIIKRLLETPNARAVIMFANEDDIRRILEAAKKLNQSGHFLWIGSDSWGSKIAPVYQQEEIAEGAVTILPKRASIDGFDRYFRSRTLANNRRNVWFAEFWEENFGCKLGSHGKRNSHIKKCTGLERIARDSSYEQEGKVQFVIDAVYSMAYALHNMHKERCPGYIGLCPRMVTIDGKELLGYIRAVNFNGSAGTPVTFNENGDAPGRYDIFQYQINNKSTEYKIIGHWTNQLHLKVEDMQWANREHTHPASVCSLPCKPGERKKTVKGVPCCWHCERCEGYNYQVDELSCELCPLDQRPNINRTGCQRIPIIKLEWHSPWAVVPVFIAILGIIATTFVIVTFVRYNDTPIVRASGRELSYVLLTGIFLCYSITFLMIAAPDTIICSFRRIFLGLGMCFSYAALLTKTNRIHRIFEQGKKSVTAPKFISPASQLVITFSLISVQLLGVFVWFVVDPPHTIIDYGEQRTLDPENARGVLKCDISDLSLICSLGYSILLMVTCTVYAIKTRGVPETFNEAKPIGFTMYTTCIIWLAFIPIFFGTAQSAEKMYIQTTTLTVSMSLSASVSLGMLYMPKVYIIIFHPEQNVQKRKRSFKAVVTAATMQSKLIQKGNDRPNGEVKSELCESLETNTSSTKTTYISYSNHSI

Structure (SMILES)	z-score
OCCNc1ncnc2c1ncn2Cc1ccccc1	-0.662
CCN(CC)CCn1c(=S)[nH]c2ncccc2c1=O	0.0629
CCOc1cc(CNCCc2ccc(S(N)(=O)=O)cc2)ccc1OCC(=O)NC1CCCCC1	0.417
CC(=O)NCC(=O)N(c1ccccc1)C1(C(=O)NC2CCCCC2)CCCCC1	0.432
CCC(c1nnnn1C(C)(C)C)N(Cc1ccco1)Cc1cc2cccc(C)c2[nH]c1=O (stereo not given)	0.737
COC(=O)C1=C(C)N(CCc2ccccc2)C(=O)C1	-0.0388
O=C(NCc1ccc(-c2nc3ccccc3s2)cc1)c1ccc(Br)o1	-0.21
CC(C)NC(=O)C1CCN(C(=O)C(C(=O)c2ccccc2)n2cc(Cl)ccc2=O)CC1 (stereo not given)	0.609
O=C(c1ccc(Br)o1)N1CCN(Cc2ccc3c(c2)OCO3)CC1	-1.48
CCNC(=O)C1CC(=O)N(CC)C(=Nc2cc(Cl)c(O)c(Cl)c2)S1 (stereo not given)	0.28
S=c1[nH]nc(CSCc2ccc(Cl)cc2Cl)n1-c1ccccc1	15.5 (active)
COc1ccc(CNCCC(c2ccccc2)c2ccc3c(c2)OCO3)cc1 (stereo not given)	2.28
COC(=O)c1ccccc1NC(=S)NC(=O)COc1ccccc1	7.01 (active)
CCn1c(=N)n(CC(O)COc2cccc(C)c2)c2ccccc21 (stereo not given)	0.778
COc1ccc(C2CC(c3ccccc3)Nc3nc(N)nn32)cc1 (stereo not given)	-0.316
O=C(c1ccccc1-c1ccccc1)N1CCN(c2ccccn2)CC1	-0.0481
COC(=O)c1sccc1NC(=O)CSc1cccc(Cl)c1Cl	-0.0544
Cc1cncn1CCc1nc2c3ccccc3nc(=S)n2[nH]1	-0.535
CN(C)CCCNS(=O)(=O)c1ccc(N2CCC(c3ccc(Cl)cc3)=N2)cc1	2.59
CCn1c(=O)c(C(=O)NCCCO)c(O)c2ccccc21	3.51 (active)
O=C(CCl)N1c2ccccc2OCC1c1ccccc1 (stereo not given)	-0.994
COc1ccc2cc(C(=O)Nc3ccc(F)cc3)sc(=O)c2c1OC	0.534
CCCOC(=O)c1ccc(NC(=O)c2ccc(Br)o2)cc1	-0.692

Structure (SMILES)	z-score
COc1ccc(Br)cc1S(=O)(=O)N1CCCC1	-0.0684
Cc1ccc(OCC(=O)NNC(=O)C(C)Sc2ncnc3sc(C)c(C)c23)cc1 (stereo not given)	7.7 (active)
CCOc1cc2c(cc1C(C)(C)C)NC(=O)CS2	-0.538
NCCCCCc1nnc(SCc2ccccc2Cl)o1	1.74
Cc1cccc(C(C)C)c1NC(=O)c1ccc(CN(c2ccccc2)S(=O)(=O)c2ccccc2)cc1	-0.0858
Cc1ccc2c(c1)c1c(n2CC(O)CN2C(=O)CNC2=O)C(=O)CCC1 (stereo not given)	0.0317
Cc1ccc2[nH]c3c(=O)n(CCC4=CCCCC4)cnc3c2c1	-0.447
CCn1c(SCC(=O)NCCc2ccc(Cl)cc2)nnc1-c1cccs1	-0.84
COc1ccc(Cl)cc1NC(=O)c1ccco1	-0.426
CC1CCc2nn(CC(=O)NCCCN3CCOCC3)cc2C1 (stereo not given)	-0.0438
O=C(Nc1ccc(Cl)cc1)NC1CCCCC1	0.269
CC1(C)CC(=O)c2cc(C(=O)NCc3ccco3)c(=O)n(-c3ccc(Cl)cc3)c2C1	-0.635
CN(C)S(=O)(=O)c1ccc(NC(=O)c2ccc(Br)o2)cc1	0.638
COc1ccc2nc(/N=C\N(C)C)sc2c1	0.401
O=C(Cn1cccc1)N1CCN(c2ccc(F)cc2)CC1	-0.241
Cc1cc(=O)[nH]c(SCC(=O)C23CC4CC(CC(C4)C2)C3)c1C#N	-0.0485
CCCCCC(=O)NC(=S)NNC(=O)c1ccc([N+](=O)[O-])cc1	2.66
COC(=O)C1CCN(C(=O)COc2cc3sc(C)nc3c3sccc23)CC1	-1.34
CCC(=O)NC(=S)Nc1ccc(NC(=O)c2ccc(OC)cc2)cc1	-0.111
COc1cccc(NC(=O)Cn2cc3c(n2)CCCCC3)c1	2.89
Cc1cc(C)c2c(c1)/C(=N/NC(=S)Nc1ccc(F)cc1)CCC2	2.6
O=C(NCc1ccccc1)c1sc(=S)n2c1[nH]c(=O)c1ccccc12	-0.316
Fc1ccc(NC(=S)Nc2ccc(F)c(Cl)c2)cc1Cl	-0.0109

Structure (SMILES)	z-score
COc1ccc(CNC(=O)C/C(C)=N/NC(=O)Cc2ccc(OC)c(OC)c2)cc1	0.123
CCOCC(=O)Nc1nc2c(s1)C(=O)CC(C)(C)C2	-0.264
Cc1cc(C(=O)NNC(=S)NCC(C)C)cs1	0.377
COC(=O)NNC(=O)c1cccc(C)c1	-0.067
S=C(NN=C1C2CC3CC(C2)CC1C3)Nc1ccccc1	11.7 (active)
CC1(C)CC(=O)c2c(noc2-c2ccccc2)C1	3.63 (active)
O=C(O/N=C\c1ccc(N2CCCCC2)c([N+](=O)[O-])c1)c1cccc(C(F)(F)F)c1	0.31
O=C(Nc1nnc(-c2cccs2)o1)c1cccc(Oc2ccccc2)c1	14 (active)
CCOc1ccc(-n2c(Cc3cc(=O)[nH]c(=O)[nH]3)nnc2SC(C)C(=O)OC)cc1 (stereo not given)	12.7 (active)
COc1ccc(CCNC(=S)NC(=O)c2ccccc2)cc1OC	0.202
Cc1ccc(-c2nc3cnccn3c2Nc2ccccc2)o1	-0.467
CCCCCNC1=CC(=O)CC(c2ccccc2)C1 (stereo not given)	-0.123
CCc1ccc(OCC(=O)N/N=C/c2ccc(OS(=O)(=O)c3ccc(C)cc3)c(OC)c2)cc1	-0.212
COc1ccc(C(=O)NC2CCCCCC2)cc1S(=O)(=O)N1CCCc2ccccc21	-0.00531
COc1ccc(OCC(=O)O/N=C(\N)Cc2ccc(Cl)cc2Cl)cc1	0.353
Cc1ccc(O)c(C(=O)c2cnc3c(c2)COc2ccccc2-3)c1	-0.0344
Cc1ccccc1NC(=O)NCC1CCCO1 (stereo not given)	0.73
COc1cc(CNCC(O)c2ccccc2)ccc1OCc1ccc(Cl)nc1 (stereo not given)	1.26
CCN(CC)S(=O)(=O)c1cc(Br)c(C)cc1OC	-0.159
COC(=O)Cc1c[nH]c2cccc(OCC(O)CN(Cc3ccccc3)C(C)C)c12 (stereo not given)	0.637
CCCCn1nnc(NC(=S)NC(=O)c2ccc(-c3cccc(Cl)c3Cl)o2)n1	4.59 (active)
Cc1ccc(C(=O)O/N=C/c2ccc3c(c2)OCO3)cc1	-0.102
CSC1=NSC2=NC(=O)/C(=C/c3coc4ccc(O)cc4c3=O)C(=N)N12	-0.47

Structure (SMILES)	z-score
CCCn1c(=N)n(CCOc2ccc(OC)cc2)c2ccccc21	3.04 (active)
COc1cc(C2CC(=O)c3c(ccc4ccccc34)N2)ccc1O (stereo not given)	0.11
N#CC(c1cccc(Cl)c1)c1ccc2c(C(F)(F)F)cc(C(F)(F)F)nc2n1 (stereo not given)	10.5 (active)
CC(C)CCn1c(S(=O)(=O)O)nc2ccccc21	3.16 (active)
COCCCN1C(=O)c2ccccc2C1C(=O)NC1CCCCCC1 (stereo not given)	0.0327
C=CCn1c(SC2CCOC2=O)nc2sc(C)c(C)c2c1=O (stereo not given)	-0.995
S=c1[nH]cc(-c2ccccc2)n1-c1ccccc1	0.267
CCn1c(-c2nn(C)c(C)c2Cl)n[nH]c1=S	-0.461
CC(=O)Oc1ccc(-c2cccc(C(=O)O)c2)cc1	-0.607
O=C(COC(=O)C1CCN(S(=O)(=O)c2ccc3c(c2)OCCO3)CC1)Nc1cc(C(F)(F)F)ccc1Cl	-0.303
COC(=O)c1cc2sc(Cl)cc2n1Cc1nc(-c2cccc(C)c2)oc1C	-0.256
CCOC(=O)CSc1n[nH]c(NC(=O)c2cccc(C(F)(F)F)c2)n1	-0.122
N#Cc1c2n(c3c(=S)nc[nH]c13)CCCCC2	2.2
Cc1cc(Cl)ccc1NC(=S)NCC(C)C	-0.0377
Cc1ccccc1C(=O)Nc1ccccc1C(=O)NCc1ccccc1	-0.529
CCCC(=O)n1nc(-c2cccnc2)nc1N	0.575
CCCNC(=O)CCC(=O)Nc1ncc(-c2ccc(C)cc2)n1C	-0.382
COc1ccc(CC(=O)O/N=C(\N)Cc2cccc3ccccc23)cc1OC	-0.317
CN(C)S(=O)(=O)c1cccc(NC(=S)Nc2cc(Cl)cc(Cl)c2)c1	8 (active)
Oc1c(Cl)cc(Cl)cc1C=Nc1ccccc1N1CCCC1	0.0524
COc1ccc(OC)c(NC(=O)CSCc2cnn(-c3ccccc3)c2-n2cccc2)c1	0.126
CC1(C)Cc2nc3sc4c(SCC(=O)NCc5ccco5)ncnc4c3cc2CO1	-0.999
CCCCN(CC)CCCNC(=O)CS(=O)(=O)Cc1nc(-c2cccc(OC)c2)oc1C	3.63 (active)

Structure (SMILES)	z-score
CCOc1ccc(-c2nc(-c3ccc(OC)cc3)no2)cc1OCC	2.87
Cc1ccc(C(=O)N/N=C2\SCC(=O)N2c2cc(C)ccc2C)cc1	-0.396
Cc1ccc(CNC(=O)c2ccc3c(=O)n(CCCN4CCCC4=O)c(=S)[nH]c3c2)cc1	-0.167
COc1ccc(-n2c(=S)[nH]c3ccccc32)cc1	1.9
CSC1=N/C(=C\c2ccc(C)cc2)C(=O)S1	-0.344
Cc1[nH]n(-c2ccc(Cl)cc2)c(=O)c1C=NC12CN3CN(CN(C3)C1)C2	-0.111
O=C(c1ccc(OCC2CCCO2)cc1)N1CCN(c2ccccc2)CC1 (stereo not given)	-0.525
CC(C)(C)N=C1NN=C(c2cc3ccccc3o2)CS1	-0.336
Cc1[nH]n(-c2ccccc2)c(=O)c1/C=N/O	-0.187
O=C(NNC(=O)c1cccnc1SCc1cccc([N+](=O)[O-])c1)c1ccc(F)cc1	0.33
Fc1ccc(NC(=S)Nc2ccccc2OC(F)F)cc1Cl	6.05 (active)
Cc1ccc(-c2csc3nc[nH]c(=S)c23)cc1C	15.9 (active)
O=C(O)/C=C/C(=O)Nc1ccccc1C(=O)Nc1ccccc1	0.317
CCOc1ccc(C2=C(C=Nc3c(C)n(C)n(-c4ccccc4)c3=O)C(c3ccc(F)cc3)c3ccccc3O2)cc1 (stereo not given)	1.53
Cc1cc2occ(CC(=O)NC3CCCc4ccccc43)c2cc1C (stereo not given)	0.0042
Cc1cc2oc(C(=O)N(Cc3ccccc3)C3CCS(=O)(=O)C3)cc(=O)c2cc1Cl (stereo not given)	-0.141
COCCNC(=S)NNC(=O)c1ccco1	0.195
CCC(=O)Nc1nnc(CSCc2ccc(F)cc2)s1	0.0266
C=CCNC(=O)C1CC(=O)N(c2ccc(OCC(=O)Nc3ccc(C)cc3)cc2)C1 (stereo not given)	0.104
CC1CCc2c(sc(NC(=O)CN3CCN(C(=O)c4ccco4)CC3)c2C#N)C1 (stereo not given)	0.101
CCOC(=O)c1ccc(NC(=O)CSc2nnc(-c3cccs3)n2C)cc1	-0.387
CCCCN1CCc2[nH]c(=S)[nH]c(=O)c2C1	-0.178
N=C1CCCN1CC(=O)c1ccc(Cl)cc1	0.073
